Measured values: PubChem BioAssay AID1159580 (chemical genetic matrix, 2015)
“And” between values parts separate entries of the source, which are not always exact repeats. Identical values can stand only once. The campaign covered roughly 5,500 compounds. About 2,000 (36%) were called active. Roughly 18% stayed inconclusive and do not appear here. No stated cut-off is given here; in the data, active means normalized growth mostly below about 0.91 (no sharp cut-off); inconclusive means no clear call, values can overlap the other calls; inactive means mostly above about 0.92. The list shows a part of the results.

Test: chemical genetic growth profiling, strain panel (AID 1159580);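 further: tested at 20 µM; growth read once vehicle control cultures reached saturation at 30 °C; 1 = growth at the plate median or of vehicle wells; lower values mean less growth of the strain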
Details: S. cerevisiae deletion strains, growth OD

Measured: normalized growth

CCN(CC)CCNC(=O)c1cc(S(C)(=O)=O)ccc1OC
inactive: locus YAL013W, strain DEP1, active compounds read low 1 | locus YAL021C, strain ccr4, active compounds read low 0.979 | locus YAL026C, strain drs2, active compounds read low 0.976 | locus YAL030W, strain snc1, active compounds read low 0.955 | locus YAL040C, strain CLN3, active compounds read low 1.05 | locus YBL061C, strain skt5, active compounds read low 0.967 | locus YBR009C, strain hhf1, active compounds read low 0.989 | locus YBR021W, strain FUR4, active compounds read low 1.02 | locus YBR023C, strain chs3, active compounds read low 0.968 | locus YBR171W, strain sec66, active compounds read low 0.955 | locus YBR229C, strain ROT2, active compounds read low 1.01 | locus YBR231C, strain swc5, active compounds read low 0.974 | locus YBR279W, strain paf1, active compounds read low 0.969 | locus YCL011C, strain gbp2, active compounds read low 0.945 | locus YCL016C, strain dcc1, active compounds read low 0.971 | locus YCL029C, strain bik1, active compounds read low 1.01 | locus YCL061C, strain MRC1 (second series), active compounds read low 0.991 | locus YCL061C, strain MRC1, active compounds read low 0.982 | locus YCL069W, strain vba3, active compounds read low 0.984 | locus YCR088W, strain abp1, active compounds read low 0.967 | locus YDL005C, strain med2, active compounds read low 0.972 | locus YDL035C, strain GPR1, active compounds read low 1.02 | locus YDL040C, strain nat1, active compounds read low 0.976 | locus YDL074C, strain BRE1, active compounds read low 1 | locus YDL101C, strain DUN1, active compounds read low 1.01 | locus YDL134C, strain PPH21, active compounds read low 1.02 | locus YDL185W, strain tfp1, active compounds read low 1.01 | locus YDL192W, strain arf1, active compounds read low 1.01 | locus YDR001C, strain nth1, active compounds read low 0.953 | locus YDR069C, strain doa4, active compounds read low 0.974 | locus YDR101C, strain arx1, active compounds read low 0.991 | locus YDR137W, strain rgp1, active compounds read low 0.959 | locus YDR150W, strain NUM1, active compounds read low 1.01 and 0.998 | locus YDR159W, strain sac3, active compounds read low 0.978 | locus YDR162C, strain NBP2, active compounds read low 1.02 | locus YDR195W, strain ref2 0.965 | locus YDR297W, strain sur2, active compounds read low 0.967 | locus YDR318W, strain mcm21, active compounds read low 1.02 | locus YDR334W, strain swr1, active compounds read low 0.937 | locus YDR335W, strain msn5, active compounds read low 0.966 | locus YDR363W, strain ESC2, active compounds read low 0.973 | locus YDR388W, active compounds read low 1.02 | locus YDR392W, strain spt3, active compounds read low 0.902 | locus YDR502C, strain sam2, active compounds read low 1.01 | locus YEL003W, strain gim4, active compounds read low 0.979 | locus YEL037C, strain rad23, active compounds read low 0.971 | locus YEL061C, strain CIN8 (second series), active compounds read low 0.964 | locus YEL061C, strain CIN8, active compounds read low 1.01 | locus YER002W, strain NOP16, active compounds read low 1.01 | locus YER015W, strain faa2, active compounds read low 0.976 | locus YER016W, strain bim1, active compounds read low 0.988 | locus YER110C, active compounds read low 1.01 | locus YER111C, strain swi4, active compounds read low 0.966 | locus YER155C, strain BEM2 (second series), active compounds read low 0.978 | locus YER155C, strain BEM2, active compounds read low 1.01 | locus YER167W, strain BCK2, active compounds read low 1.02 | locus YFR010W, strain ubp6, active compounds read low 0.953 | locus YGL078C, strain dbp3, active compounds read low 1.01 | locus YGL086W, strain mad1, active compounds read low 1 | locus YGL167C, strain pmr1, active compounds read low 0.97 | locus YGL173C, strain kem1, active compounds read low 0.965 | locus YGL227W, strain vid30, active compounds read low 0.97 | locus YGL240W, strain doc1, active compounds read low 0.972 | locus YGL248W, strain PDE1, active compounds read low 1 | locus YGL253W, strain hxk2, active compounds read low 0.987 | locus YGR078C, strain PAC10, active compounds read low 0.998 | locus YGR135W, strain pre9, active compounds read low 1.03 | locus YGR229C, strain SMI1, active compounds read low 0.96 | locus YGR252W, strain gcn5, active compounds read low 0.996 | locus YHR013C, strain ard1, active compounds read low 0.95 | locus YHR027C, strain rpn1, active compounds read low 0.952 | locus YHR030C, strain SLT2, active compounds read low 1.01 and 0.98 | locus YHR079C, strain IRE1 (second series), active compounds read low 1.01 | locus YHR079C, strain IRE1, active compounds read low 0.998 | locus YHR094C, strain hxt1, active compounds read low 1.01 | locus YHR129C, strain ARP1, active compounds read low 1.01 | locus YHR142W, strain chs7, active compounds read low 0.928 | locus YHR200W, strain rpn10, active compounds read low 1.01 | locus YIL066C, strain RNR3, active compounds read low 1.02 | locus YIL073C, strain SPO22, active compounds read low 1.1 | locus YIL125W, strain kgd1, active compounds read low 1.02 | locus YIR030C, strain dcg1, active compounds read low 1.01 | locus YJL092W, strain hpr5, active compounds read low 0.979 | locus YJL095W, strain BCK1 (second series), active compounds read low 0.972 | locus YJL095W, strain BCK1, active compounds read low 0.997 and 0.978 | locus YJL115W, strain asf1, active compounds read low 0.954 | locus YJL129C, strain trk1, active compounds read low 0.986 | locus YJL134W, strain LCB3, active compounds read low 1.01 | locus YJL154C, strain vps35, active compounds read low 0.95 | locus YJL164C, strain tpk1, active compounds read low 0.981 | locus YJL166W, strain qcr8, active compounds read low 0.931 | locus YJL168C, strain set2, active compounds read low 1.01 | locus YJL187C, strain SWE1 (second series), active compounds read low 0.999 | locus YJL187C, strain SWE1, active compounds read low 0.974 | locus YJR043C, strain POL32, active compounds read low 1.01
